Test results taken from PubChem BioAssay (NCI).
“And” between values parts separate entries of the source, which are not always exact repeats. Equal values may be shown once. Compounds without any hit were thinned out: in the full panel of roughly 83,000, 20% have a hit.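 Single-concentration screen, 48 h exposure, 96-well plates. Endpoint: percent growth. Below 10 = active.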 The source made the active and inactive calls.

tested on: MDA-MB-468 breast; assay: NCI-60 one-dose screen, 48 h (100 = growth as untreated, 0 = no growth, -100 = all killed); conditions: 10 µM unless noted

Row | SMILES | growth
1 | CCCCC/C(C=C(C#N)C#N)=C/c1ccccc1 | 97.9% (inactive)
2 | Cc1ccc2sc3c(NCCCNCCO)nc4ccccc4c3c(=O)c2c1 | 42.5% (inactive)
3 | CC1=C(CCC(C)N(C)Cc2ccc(OCCCN3CCCC3)cc2)C(C)(C)CCC1 (centres undefined) | -18.6% (active)
4 | COc1ccc([C@H]2[C@@H](F)C(=O)N2c2cc(OC)c(OC)c(OC)c2)cc1F | 23% (inactive)
5 | CN1C(=S)N(C)C2C1NN=C1SC(c3ccccc3)=CC(=O)N12 (centres undefined) | 62.9% (inactive)
6 | O=C(CCCCC(=O)N/N=C\c1ccccc1O)N/N=C\c1ccccc1O | 22.4% (inactive)
7 | O=C1c2cccnc2C(=O)c2c1c(C(=O)NCCn1ccnc1)c1ccccn21 | -6.68% (active)
8 | COc1ccc2c(CCCc3ccc(Cl)cc3Cl)c3[n+](cc2c1OC)CCc1cc2c(cc1-3)OCO2 | -49% (active)
9 | COC(=O)[C@]12CC[C@@H](C)[C@H](C)[C@@H]1C1=CC[C@@H]3[C@@]4(C)C(C=O)=C[C@@](C)(COC(C)=O)C4=CC[C@@]3(C)[C@]1(C)CC2 | -3.02% (active)
10 | O=C(Nc1cc(C(F)(F)F)cc(C(F)(F)F)c1)c1cc(Cl)ccc1O | -24% (active) and -1.83% (active)
11 | COc1ccc(-c2nc(SCCC(C)C)nc(N/N=C\c3ccccc3O)c2C#N)cc1 | 88.6% (inactive)
12 | NNC(=O)C1CC2c3ccccc3C1c1ccccc12 (centres undefined) | 112% (inactive)
13 | O=C(CCl)N(O)c1ccc(/C=C/c2ccccc2)cc1 | 25% (inactive) and 6.6% (active)
14 | C=C1CC2(OC1=O)C(=O)N(CCCCCCCN1C(=O)C3(CC(=C)C(=O)O3)c3ccccc31)c1ccccc12 (centres undefined) | -17% (active)
